# FBPA Giardia inh = inhibitors of Giardia lamblia fructose-1,6-bisphosphate aldolase; purified Giardia FBPA; Potency, µM (doses to about 59.6 µM), without a hit: at the top dose activity, negative = inhibition, usual class: inhibitors; 290,000 tested, 0.71% active; AID 2451; note: potency is the fitted concentration of half-maximal effect; % is set by controls: 0 for no effect and ±100 for the full control effect; nearly all actives have a fitted effect of over 55% in size
# Target sequence (A8B2U2 whole entry, looked up): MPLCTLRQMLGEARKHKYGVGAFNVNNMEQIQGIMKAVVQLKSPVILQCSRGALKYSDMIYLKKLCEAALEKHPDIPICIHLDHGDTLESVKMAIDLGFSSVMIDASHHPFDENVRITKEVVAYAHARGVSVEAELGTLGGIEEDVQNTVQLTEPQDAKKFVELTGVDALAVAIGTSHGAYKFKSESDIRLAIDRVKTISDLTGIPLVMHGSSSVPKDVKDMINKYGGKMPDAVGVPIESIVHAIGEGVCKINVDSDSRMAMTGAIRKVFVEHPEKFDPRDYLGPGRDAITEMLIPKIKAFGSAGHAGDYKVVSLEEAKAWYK
#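 Giardia FBPA (40 nM reagent) was preincubated 10 min at RT with compound (up to 57.5 uM final), then substrate plus GAPDH/TPI/NAD/arsenate coupling system with diaphorase/resazurin was added; resorufin fluorescence (525/598 nm) was read after 20 min.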
# TbPYK inhibitor = blocks Trypanosoma brucei pyruvate kinase | Q57TT1 | TbPYK enzyme, Kinase-Glo Plus ATP luminescence, 45 min | AID 624173 | Potency, µM (top dose mostly 76.8 µM), for inactives: top-dose activity, negative = inhibition, actives largely listed as inhibitors | 410,000 tested, 0.12% active; note: potency is the fitted concentration of half-maximal effect; % is set by controls: 0 for no effect and ±100 for the full control effect; nearly all actives have a fitted effect of over 50% in size
#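 Enzyme and substrate buffer are dispensed first and compound is pin-transferred. ADP at 130 uM final then starts the reaction, which runs 45 min at room temperature. Detection reagent is added for 10 min before luminescence is imaged.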
# Shiga toxin inh = Shiga toxin inhibition; Vero cells, Shiga toxin protein synthesis inhibition reporter; inhibition, % at 38.7 µM; 290,000 tested, 9.2% active; AID 2315; in the data active = inhibition mostly above about 28%, no sharp cut-off; inactive = mostly below about 43%; note: 0% is about no effect
# Cycloheximide cs = counter-screen for Shiga toxin inhibitors: cycloheximide protein synthesis inhibition | cell reporter, cycloheximide protein synthesis inhibition counterscreen | max response, % | 300,000 tested, 12% active; in the data active = max response mostly above about 13%, no sharp cut-off; inactive = mostly below about 14%; note: read at 38.3 µM for the half of the compounds with a filed dose; 0% is about no effect
# RE007 growth inh = less growth of the S. pombe RE007 Vpr strain. AID 651644. Potency, µM (top dose mostly 92.2 µM), without a hit: at the highest dose activity change, negative = less growth, actives largely listed as inhibitors. 360,000 tested, 0.21% active. S. pombe RE007 Vpr strain, BacTiter-Glo ATP luminescence, 24 h; active = well fitted falling curve with a large enough effect; inconclusive = small, poorly fitted or top-dose-only effect; inactive = no such curve, though single readings can be large or run the other way; note: potency is the fitted concentration of half-maximal effect; % is set by controls: 0 for no effect and ±100 for the full control effect; nearly all actives have a fitted effect of over 50% in size
#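 Fission yeast RE007 carrying one integrated HIV-1 vpr copy, seeded at OD 0.01 in PMG+AL medium with 23 nL pinned compound. Grown 24 h at 30 degrees; viability read by BacTiter-Glo luminescence after 5 min.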
# LmPK inh = inhibitors of Leishmania mexicana pyruvate kinase; Q27686; purified LmPK, Kinase-Glo ATP luminescence, 1 h; Potency, µM (highest dose often 57.5 µM), for the others: at the top dose activity change, negative = inhibition, hits mostly inhibitors; 290,000 tested, 0.37% active; AID 1721; note: potency is the fitted concentration of half-maximal effect; % is set by controls: 0 for no effect and ±100 for the full control effect
# Target sequence (Q27686 whole entry, looked up): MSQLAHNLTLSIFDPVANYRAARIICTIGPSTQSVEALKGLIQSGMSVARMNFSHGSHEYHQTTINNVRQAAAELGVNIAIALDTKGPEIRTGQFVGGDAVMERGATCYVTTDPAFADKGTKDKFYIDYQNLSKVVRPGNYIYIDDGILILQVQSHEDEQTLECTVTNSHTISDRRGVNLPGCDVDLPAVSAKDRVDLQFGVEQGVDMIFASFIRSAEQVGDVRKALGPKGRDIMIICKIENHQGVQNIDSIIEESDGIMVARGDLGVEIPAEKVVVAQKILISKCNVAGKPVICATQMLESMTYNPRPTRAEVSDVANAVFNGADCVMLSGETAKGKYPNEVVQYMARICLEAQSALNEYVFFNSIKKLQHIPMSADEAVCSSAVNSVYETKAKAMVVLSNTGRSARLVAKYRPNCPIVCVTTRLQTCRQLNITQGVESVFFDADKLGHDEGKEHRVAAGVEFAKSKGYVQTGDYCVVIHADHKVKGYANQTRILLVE
#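 Screened at intermediate enzyme activity to detect both inhibitors and activators: LmPK at 0.1 nM, with a 0.5 nM enzyme column as activation reference. PEP 0.5 mM, ADP 0.1 mM; ATP detected by luminescence after 1 h.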
# * = called active by the depositor; ? = inconclusive; . = no result given; + = active, no number; ! = not active in a repeat; [ ] = remark or other dose. This is one part of a sample in which hits are shown more often than they occur. Unless noted, calls come from the whole dose curve; as a rule, active = well fitted curve in the direction sought with a large enough effect; inconclusive = small, poorly fitted or top-dose-only effect, or another doubt; inactive = no such curve, though single readings can be large; an effect the other way counts as inactive or inconclusive.
SMILES,FBPA Giardia inh,TbPYK inhibitor,Shiga toxin inh,Cycloheximide cs,RE007 growth inh,LmPK inh
CNc1ccccc1C(=O)N1CCc2c([nH]c3ccccc23)C1=O,-7.9%,.,.,.,.,.
COc1ccc(-c2nc(C#N)c(NCc3ccccc3Cl)o2)cc1,5.4%,4.5%,11.2,21.1,3.3%,0.5%
COc1ccc2c(c1-c1c3c(cc(Br)c1OC)CCCC3)CCCC2,0.1%,.,.,.,.,.
Cc1ccc(CNC(=O)c2cc(C)nc3c2c(C)nn3-c2ccc(C)cc2)cc1,.,9.6%,.,.,.,.
CC(C)(C)n1ncc2c(=O)n(CC(=O)NCc3ccccc3)cnc21,5.5%,2.8%,37.5*,20.4*,-10.0%,0.6%
O=C(O)c1ccc(NC(=O)c2cn(-c3ccccc3)nc2-c2ccc(F)cc2)cc1,-6.3%,-2.6%,94.3*,38.9*,3.2%,2.1%
O=C(c1cc(-c2ccc(Br)cc2)nc2ccccc12)N1CCN(c2ccccc2O)CC1,.,3.3%,.,.,5.6%,.
O=C(Cc1ccc([N+](=O)[O-])cc1)c1c(O)cc(O)cc1O,0.8%,6.3%,19.4,15.9*,3.0%,2.3%
Cc1ccc(NC(=O)CSc2ncc3c(n2)-c2ccccc2N(Cc2cccc(F)c2)S3(=O)=O)cc1F,.,1.6%,.,.,.,.
Cc1ccc([N+](=O)[O-])cc1-c1ccc(/C=C(\C#N)c2[nH]nc(N)c2C#N)o1,-0.6%,-6.4%,27.6,20.4*,3.5%,-0.3%
COc1cc(CNCc2ccccn2)ccc1OCc1ccccc1Cl,21.7%,-8.2%,33.1,13.4*,-4.8%,-0.3%
c1ccc(-c2csc(N3CCCCCC3)n2)cc1,-3.8%,-13.6%,+,33.4*,-24.1%,-0.6%
Brc1ccccc1OCCCCN1CCCCC1,9.7%,2.9%,-5.0,1.3,-9.1%,-1.2%
O=C1CCN(CCc2ccccc2)CCN1C(CSc1ccc(Br)cc1)Cc1ccccc1 (stereo unspecified),-0.9%,.,-4.3,-2.3,.,.
O=C(COc1ccccc1)Nc1ccc(OCc2cc(=O)n3ccsc3n2)cc1,.,-2.3%,.,.,.,.
CC(=O)O[C@H]1CC[C@@]2(C)C(=CCC3C2CC[C@]2(C)C(c4cccnc4)=CCC32)C1 (stereo partly specified),.,-2.4%,.,.,.,.
COc1cc(NC(=O)n2ncc3cc(Cl)ccc32)cc(OC)c1,1.4%,0.8%,60.2*,42.5*,-9.6%,2.7%
Cc1ccc2ncc(NC(=O)c3ccc(F)cc3)c(=O)n2c1,1.0%,-6.8%,23.2,6.6,3.3%,-6.5%
N#Cc1ccc(CN2CCC3(CC2)CCN(C(=O)c2cccc(F)c2)CC3)cc1,5.6%,1.3%,.,.,.,.
Cc1csc(NC(=O)c2cc(C)oc2C)n1,-3.7%,-5.9%,73.7*,27.6*,?,?
CCOc1ccccc1NC(=O)Cn1cnc2c1c(=O)n(C)c(=O)n2C,.,-7.3%,.,.,.,.
Nc1c(C(=O)Nc2ccccc2F)sc2nc(-c3ccco3)ccc12,-5.9%,-5.3%,96.8*,46.9*,-12.8%,4.9%
CN(C(=O)c1ccco1)c1nc(-c2ccc(Cl)cc2)cs1,5.4%,0.0%,22.5,25.3*,-11.4%,0.6%
Cc1cc(C)c2c(=O)n(CC(=O)Nc3cccc(F)c3)sc2n1,-20.8%,?,10.5,-2.7,-16.4%,-15.4%
Fc1ccc(N2Cc3ccsc3C=N2)cc1,1.9%,0.9%,63.1*,25.1*,-17.2%,-8.6%
SMILES,FBPA Giardia inh,TbPYK inhibitor,Shiga toxin inh,Cycloheximide cs,RE007 growth inh,LmPK inh
CC(C)=CCN1CCN(Cc2cnc(N3CCCC3)s2)CC1CCO (stereo unspecified),-0.3%,1.3%,-12.0,-2.2,-9.2%,-13.1%
Cc1nc2ccc(S(=O)(=O)N(CC(=O)Nc3cccc(F)c3)Cc3ccccc3)cc2s1,.,-3.4%,.,.,.,.
CC1C(=O)OC2C(O)C34C5CC(C(C)(C)C)C36C(OC(=O)C6O)OC4(C(=O)O5)C12O (stereo unspecified),8.5%,.,.,.,.,.
Cc1cc(C)c(S(=O)(=O)c2ccccc2)c(=O)[nH]1,9.4%,1.6%,13.3,18.0*,17.3%,-2.8%
Cc1oc(-c2ccc3c(c2)OCCO3)cc1C(=O)O,3.9%,?,-33.1,-8.6,?,14.1µM*
Nc1c(N=Nc2ccc(-c3ccc(N=Nc4cc(S(=O)(=O)O)c5ccccc5c4N)cc3)cc2)cc(S(=O)(=O)O)c2ccccc12,-8.1%,-4.8%,-5.8,19.4,.,.
O=c1cc(-c2ccccc2)oc2cc(O)c(O)cc12,-11.7%,.,.,.,.,.
C=CCn1c(O)c(C(C)=NCCc2ccccc2)c(=O)[nH]c1=O,3.3%,4.6%,-5.9,9.5,26.6%,-3.6%
Cc1ccc2c(=O)c(C(=O)c3ccc(F)cc3)cn(CC(=O)Nc3ccc4c(c3)OCCO4)c2n1,.,-0.5%,.,.,.,.
COCc1cc(C)n(CC(=O)Nc2cccc(C(C)=O)c2)c(=O)c1C#N,.,0.9%,.,.,.,.
O=C(CSc1n[nH]c(-c2ccccc2Cl)n1)N1CCN(c2ccccc2F)CC1,.,0.2%,.,.,.,.
COc1ccc(C2CC(c3ccccc3)Oc3ccc(C(C)(C)C)cc32)cc1 (stereo unspecified),2.0%,.,23.0,9.1,.,.
O=C(c1cn(Cc2ccccc2)c2ccccc12)C1CC1,-7.5%,0.3%,12.4,11.8*,11.4%,-11.8%
CN(CC(=O)O)Cc1nc2ccccc2[nH]1,?,7.9%,48.3,28.0*,13.2%,-8.0%
COc1ccc(CCNC(=O)Nc2ccc3c(c2)OCO3)cc1OC,1.4%,-4.0%,10.9,5.6,-14.2%,-0.3%
CN(C)c1ccc(Nc2ncnc3c2c(-c2ccccc2)cn3-c2cccc(Cl)c2)cc1,.,-6.9%,.,.,.,.
CCCCn1c(O)c(C(C)=Nc2c(C)n(C)n(-c3ccccc3)c2=O)c(=O)[nH]c1=O,-0.7%,-2.3%,-13.7,-4.3,3.3%,0.1%
C/C(=N\Nc1nc(C(=O)O)cs1)c1ccccc1,?,-1.8%,29.2,23.2*,-3.6%,3.5%
CC(C)c1ccc(/C=N/NC(=O)CCNC(=O)c2ccccc2)cc1,7.9%,1.4%,96.3*,20.5*,3.5%,-7.3%
CCC(=O)Oc1ccc(C(=O)Nc2ccc3c(c2)OCO3)cc1,-2.1%,-6.9%,107.5*,46.4*,-26.9%,?
COc1ccccc1CCNCc1ccc(OC)c(OCc2ccccc2)c1,?,-6.5%,-9.7,-2.7,-16.8%,-2.9%
Brc1ccc(-c2csc(N3CCOCC3)n2)cc1,-6.4%,?,136.2*,62.6*,-2.3%,-1.1%
Cc1ccccc1NC(=O)COc1ccc2c(c1)OC(C)(C)CC2=O,3.8%,-8.0%,33.8*,37.6*,2.0%,2.4%
CCCn1c(-c2ccc[nH]c2=O)nc2cc(C)c(C)cc21,-1.2%,-4.5%,72.2*,38.2*,-18.4%,-15.2%
O=C1NC(=NCc2ccccc2)S/C1=C/c1ccc(O)cc1,12.5%,-3.3%,16.1,13.1*,7.0%,2.8%
COc1ccc(-c2csc(N3CCOCC3)n2)cc1OC,5.7%,?,74.6*,51.3*,1.1%,1.2%
CCCN1CCC(=O)N(CCSc2ccc(NC(C)=O)cc2)CC1,1.5%,5.2%,107.7*!,64.4*!,8.8%,3.5%

# Source: PubChem
